These entries were drawn from the full list.
aSyn 5UTR act – Activators via SNCA 5'UTR binding, MLPCN; 7.1% of 300,000 active; activity score, % (tested at 7.5 µM), hits read low; alpha-synuclein 5'UTR reporter, activators screen; in the data active = activity score below about -60%
Hits are given with their value; n = inactive.

SMILES | aSyn 5UTR act
O=C(CSc1nc2ccc(Cl)cc2[nH]1)c1ccc2c(c1)OCO2 | -67.5
O=C(NC(=S)Nc1ccc(CN2CCOCC2)cc1)c1ccco1 | -117
C/C(=N/N=C(\C)c1ccccc1O)c1ccccc1O | -114.8
O=C(Nc1cccc(-c2ccc(N3CCOCC3)nn2)c1)c1ccccc1Cl | -110
COc1ccccc1NC(=O)c1ccc([N+](=O)[O-])o1 | -98.1
NC(=O)c1ccccc1NC(=O)/C=C/c1cccc(Cl)c1 | -133
COc1ccc(-c2nc(-c3ccccn3)no2)cc1 | n
O=C(Nc1ccc2ccccc2n1)c1ccccc1 | -73.8
O=C(Nc1ccc(Nc2ccccc2)cc1)c1ccc(Br)o1 | -128
CC(C)(C)C(=O)Nc1nc(-c2ccccc2)ns1 | -146
Cc1cc(N/N=C/c2ccccc2)nc(N2CCOCC2)n1 | -83.3
N/C(=N\OC(=O)c1ccccc1[N+](=O)[O-])c1ccccn1 | -104
Cc1ccc(OC(=O)c2cccc(S(=O)(=O)N3CCCC3)c2)c(-n2nc3ccccc3n2)c1 | -162
Cc1cccc(NC(=S)NNC(=O)c2ccccc2Br)c1 | -129
Cc1ccc(-c2noc(-c3ccoc3C)n2)cc1 | -186
CC1(C)OC(=CC=Nc2ccc(Cl)cc2)OC1(C)C | n
CCCCNC(=S)NNC(=O)c1csc(C)c1 | -62.8
COc1ccc2c(c1)oc(=O)c1c3ccccc3[nH]c21 | -277.2
COc1cc(/C=N/NC(=S)Nc2cccc(C(=O)O)c2)ccc1O | n
O=C(O)c1ccc(/C=C/C(=O)c2ccc3c(c2)OCCCO3)cc1 | -134.8
c1ccc(-c2ncc3c(ccc4ccccc43)n2)cc1 | n
CCOC(=O)c1c(C)[nH]c(C2=NNC(=Nc3ccccc3)SC2)c1C | -97
COC(=O)Cc1c(C)c2ccc(OC(C)C)cc2oc1=O | -156.4
CC(=O)Nc1ccc(/C=C/c2nc3ccccc3o2)cc1 | -127.8
CC[C@@H](C(=O)[C@@H](C)[C@@H](O)[C@H](C)CCc1ccc(C)c(O)c1C(=O)O)[C@H]1O[C@](CC)([C@H]2CC[C@](O)(CC)[C@H](C)O2)C[C@@H]1C | n
SMILES | aSyn 5UTR act
CCOc1ccc(/C=C2/Sc3ccc(C(=O)N4CCN(C(=O)c5ccco5)CC4)cc3N(C)C2=O)cc1OC | n
Cc1cc(Nc2nc3ccccc3nc2Cl)n(-c2ccccc2)n1 | -88
CCCc1ccc2oc(C(=O)N3CCCC3)c(C)c2c1 | -179
CC(=O)c1ccc(NC(=S)NNC(=O)c2ccncc2)cc1 | -70
CCc1cccc2c(=O)c(C(=O)N3CCCCCC3)c[nH]c12 | -77.7
CCc1ccc(NC(=O)c2cnn(-c3ccccc3)c2C)cc1 | -83
COc1ccc(C(=O)Nc2nc3ccccc3s2)cc1OC | -211.6
O=C(Cc1ccc(Cl)cc1)Nc1ccc(Br)cc1 | -67.3
CCCNC(=O)c1ccc2c(=O)c(O)c(-c3ccsc3)[nH]c2c1 | n
CC(=C/c1ccccc1)/C=C1/SC(N2CCOCC2)=NC1=O | -101.8
Nc1nc(CSc2ccccc2)nc(N2CCCCC2)n1 | -128.5
COc1ccc(COc2cc(-c3cccc(OC)c3)nc3ccc(NC(=O)C(C)C)cc23)cc1 | -135
Oc1[nH]c2ccccc2c1N=Nc1ccc(F)cc1 | -171
O=Cc1ccc(-c2nc3ccccc3s2)o1 | -98
CCc1ccc2c(c1)C1(C(=O)N2)N2CCCC2C(C(=O)c2ccc3ccccc3c2)C12C(=O)Nc1ccccc12 (configuration not stated) | -127
CCN(CC)S(=O)(=O)c1ccc(N2CCc3ccccc3C2)nc1 | -78
Cc1ccccc1-c1cc2nc(C)c(C)c(=O)n2[nH]1 | -101
Cc1sc(NC(=S)NC(=O)c2ccco2)c(C(N)=O)c1C | -92
COc1ccc(C(=O)N[C@H](C(=O)Nc2nc3ccccc3[nH]2)C(C)C)cc1 | n
CN1C(=O)S/C(=C\c2ccc(-n3cncn3)cc2)C1=O | -93
COc1ccc(OC)c2nc(-c3cccnc3)ccc12 | -67
O=C(Nc1ccc2ccccc2n1)Nc1cccs1 | -62.4
CCN(CC)CCn1c(=N)n(CCOc2ccccc2)c2ccccc21 | -93
CSc1cccc(NC(=S)Nc2ccc(F)cc2)c1 | -196
Cc1ccc(S(=O)(=O)c2nc(S(C)(=O)=O)sc2N2CCCCCC2)cc1 | -113.0
SMILES | aSyn 5UTR act
CCCCc1noc2c1/C(=N\O)CC(c1ccccc1)C2 (configuration not stated) | -77
Cc1ccc(C2=NN3C(C(=O)c4ccccc4)Oc4ccccc4C3C2)cc1 (configuration not stated) | -146
CCCCC(=O)Nc1ccc2c(c1)oc1ccccc12 | -251
Cc1cccc2c1OCC/C2=N\NC(=O)COc1ccccc1 | -86.4
C/C(=N\Nc1nc(-c2ccccc2O)nc2ccccc12)c1ccccc1 | -91
CC1CCN(CCCOc2ccc(OCc3ccccc3)cc2)CC1 | -69
CCNC(=S)NNC(=O)c1csc(C(C)C)c1 | -76
O=C(Nc1ccc(F)cc1F)Nc1csc2ccccc12 | -67
C=CCNc1nc(N)c([N+](=O)[O-])c(Nc2ccccc2OC)n1 | n
O=C(Nc1ccc2c(c1)OCO2)N1CCN(c2ncccn2)CC1 | -111
O=C(Nc1cccs1)Nc1ccc(Br)cc1F | -185
COC(=O)c1ccc(COc2ccc3c(c2)CCC3)o1 | -130
O=C(Nc1ccc2c(c1)OCCO2)c1ccco1 | -68
O=C(COc1ccc(Br)cc1Cl)c1ccc[nH]1 | -69
Cc1cccn2cc(CSc3ccccc3N)nc12 | -117
c1ccc(-c2nc(-c3ccncc3)no2)cc1 | -141
Cc1cccc(Nc2nc(N)nc(CSc3nccn3C)n2)c1 | -99.5
Cc1cc2nnc(SCC(=O)NCc3ccco3)n2c2ccccc12 | -184.1
COc1ccc(/C=C/c2ccc3c(Br)ccc(O)c3n2)cc1 | -150.5
Cc1cc(NC(=O)c2cccc(Oc3ccccc3)c2)n[nH]1 | -109
O=C(OCc1nnc(-c2ccc(Cl)cc2)o1)C12CC3CC(CC(O)(C3)C1)C2 | -204.6
CCN1C(=O)/C(=C/c2nc3ccccc3c(=O)n2-c2ccc(C)cc2)c2ccccc21 | -139
COc1cc(/C=N/N2CCOCC2)ccc1OCc1ccccc1 | -107.4
Cc1ccc(Nc2ncc3c(n2)CC(C)(C)CC3=O)cc1 | -88
CC(=O)Oc1ccc(Cl)cc1/C=C/c1cc(OC(C)=O)c2ccccc2n1 | -137.7
SMILES | aSyn 5UTR act
O=C(Nc1ccc(Cl)cc1)c1ccc(OCC2CCCO2)cc1 (configuration not stated) | -202
CCN(CC)c1ccc(C(=O)NNC(=O)c2cccn2C)cc1 | -115
O=C(Nc1ccc(Cl)c([N+](=O)[O-])c1)c1ccco1 | -67
CNC(=O)c1cc2c(cn1)[nH]c1ccccc12 | -98
O=C(NC(=S)Nc1nc2ccccc2s1)c1cccs1 | -136.1
Oc1cccc(/C=N/N=C/c2cccc(O)c2O)c1O | -70.4
CCn1nccc1C(=O)Nc1ccc(C(=O)OC(C)C)cc1 | -163.0
Cn1c(-c2ccccc2)cnc1N | -121.9
CNC(=O)c1c(NC(=O)c2cccc(C)c2)sc2c1CCC2 | -213
COc1ccc(NC(=O)N2CCCCCC2)cc1 | -77
Nc1[nH]n(-c2ccccc2)c(=O)c1N=Nc1ccccc1[N+](=O)[O-] | -133.5
CC(=O)N(C)c1nnc(-c2ccccn2)s1 | -70.6
COc1ccc(CN(C(=O)c2cc3ccccc3oc2=O)C2CCS(=O)(=O)C2)cc1OC (configuration not stated) | -115
O=C(NC(=S)Nc1ccccn1)c1ccc([N+](=O)[O-])cc1 | -119

Compound activity from PubChem BioAssay.
